# PubChem BioAssay (Tox21)
# Where “and” joins values, the source holds several entries; their conditions need not be identical. Identical values can stand only once. Results filed as inconclusive are left out. A call without a number means that no potency is given here. A structure can be active in one record and inactive in another. Calls of active or inactive are those of the source. Unless noted, calls come from the whole dose curve; as a rule, active = well fitted curve in the direction sought with a large enough effect in the repeat runs; inconclusive = weak or mixed curves; inactive = no such curve, though single readings can be large; an effect the other way counts as inactive or inconclusive.
# How the values were obtained:
# [1] = biological target: Luciferin 4-monooxygenase (Photinus pyralis) (UniProt P08659); test: qHTS assay to identify small molecule inhibitors of firefly luciferase (AID 1224835); note: nearly all actives have a fitted effect of over 25% in size; note: potency is the fitted concentration of half-maximal effect; for activity change, negative = inhibition: series mostly up to about 120 µM
# Sequence of Luciferin 4-monooxygenase (Photinus pyralis) (P08659 whole entry, looked up): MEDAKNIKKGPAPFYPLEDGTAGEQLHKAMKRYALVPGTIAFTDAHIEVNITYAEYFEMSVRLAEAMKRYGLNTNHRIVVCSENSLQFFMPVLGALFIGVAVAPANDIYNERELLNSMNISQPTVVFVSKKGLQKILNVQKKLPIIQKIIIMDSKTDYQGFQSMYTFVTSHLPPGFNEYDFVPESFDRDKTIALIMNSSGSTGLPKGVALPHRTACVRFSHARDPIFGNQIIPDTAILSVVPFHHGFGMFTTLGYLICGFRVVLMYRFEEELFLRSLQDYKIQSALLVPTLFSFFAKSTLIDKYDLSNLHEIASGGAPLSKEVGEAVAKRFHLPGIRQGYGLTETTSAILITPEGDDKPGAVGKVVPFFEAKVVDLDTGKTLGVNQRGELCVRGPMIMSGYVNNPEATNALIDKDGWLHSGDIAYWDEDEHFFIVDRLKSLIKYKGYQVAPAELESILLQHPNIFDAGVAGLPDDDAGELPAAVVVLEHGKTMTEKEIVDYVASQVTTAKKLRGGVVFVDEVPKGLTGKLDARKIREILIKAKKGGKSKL
# Summary of the method: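 Quantitative HTS format; KM concentrations of both substrates. Purified P. pyralis FLuc activity quantified from luminescence images.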
# [2] = qHTS assay to identify small molecule agonists of the constitutive androstane receptor (CAR) signaling pathway - cell viability counter screen (AID 1224836); note: nearly all actives have a fitted effect of over 45% in size; note: potency is the fitted concentration of half-maximal effect; for viability change, negative = cytotoxic: series mostly up to about 92 µM
# Summary of the method: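 Cell viability multiplexed with the CAR agonist screen: CellTiter-Fluor fluorescence after 23 hr at 37 C. HepG2-CYP2B6-hCAR cells got compounds at 15 concentrations with PK11195 at 0.75 uM final.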
# [3] = qHTS assay to identify small molecule antagonists of the constitutive androstane receptor (CAR) signaling pathway - cell viability counter screen (AID 1224837); note: nearly all actives have a fitted effect of over 45% in size; note: potency is the fitted concentration of half-maximal effect; for activity change, negative = cytotoxicity: series mostly up to about 92 µM
# Summary of the method: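 To flag cytotoxic false antagonists, HepG2 hCAR/CYP2B6-2.2kb cells were treated 23 hr with 15-concentration compound series and 50 nM CITCO at 37 C/5% CO2; CellTiter-Fluor fluorescence was the measured end point.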
# [4] = biological target: Nuclear receptor subfamily 1 group I member 3 (Homo sapiens) (UniProt Q14994); test: qHTS assay to identify small molecule antagonists of the constitutive androstane receptor (CAR) signaling pathway (AID 1224838);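 note: HepG2 cells stably expressing hCAR with CYP2B6 luciferase reporter stimulated by CITCO; nearly all actives have a fitted effect of over 40% in size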; note: potency is the fitted concentration of half-maximal effect
# Sequence of Nuclear receptor subfamily 1 group I member 3 (Homo sapiens) (Q14994 whole entry, looked up): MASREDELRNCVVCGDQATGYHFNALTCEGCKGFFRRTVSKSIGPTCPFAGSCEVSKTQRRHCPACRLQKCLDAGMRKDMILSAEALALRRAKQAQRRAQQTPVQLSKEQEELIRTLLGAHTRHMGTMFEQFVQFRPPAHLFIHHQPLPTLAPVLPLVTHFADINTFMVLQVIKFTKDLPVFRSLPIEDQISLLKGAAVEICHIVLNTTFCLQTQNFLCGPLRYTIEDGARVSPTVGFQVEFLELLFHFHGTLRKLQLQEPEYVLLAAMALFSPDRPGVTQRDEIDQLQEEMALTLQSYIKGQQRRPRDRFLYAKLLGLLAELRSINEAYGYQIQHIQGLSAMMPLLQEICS
# Summary of the method: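 Human hepatoma HepG2 cells expressing hCAR and a CYP2B6 promoter (2.2 kb) luciferase construct; compound titration (15 points) with 50 nM CITCO final, 24 h at 37 C/5% CO2; luminescence via ONE-Glo after 30 min at room temperature.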
# [5] = biological target: Nuclear receptor subfamily 1 group I member 3 (Homo sapiens) (UniProt Q14994); test: qHTS assay to identify small molecule agonists of the constitutive androstane receptor (CAR) signaling pathway (AID 1224839); note: nearly all actives have a fitted effect of over 15% in size; note: potency is the fitted concentration of half-maximal effect;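 for activation: HepG2 cells stably carrying human CAR and a CYP2B6 luciferase reporter; series mostly up to about 92 µM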
# Summary of the method: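 Luminescent ONE-Glo read-out after 24 hr, 37 C exposure of double-stable HepG2-CYP2B6-hCAR reporter cells to a 15-point compound series, in the presence of 0.75 uM PK11195 (final).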
# [6] = qHTS assay to identify small molecule antagonists of the estrogen related receptor signaling pathway with the pleiotropic PPARgamma coactivator (PGC) from Tox21 10K library - cell viability counter screen (AID 1224840; active = well fitted cell-killing curve with a large enough effect in the repeat runs, not every such curve was filed as active; note: nearly all actives have a fitted effect of over 40% in size; note: potency is the fitted concentration of half-maximal effect)
# Summary of the method: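 Seeded PGC/ERR cells (2,000/well, 6 h, 37 C/5% CO2) get compound by pin tool; 17.5 h incubation at 37 C; CellTiter-Fluor added, 30 min, fluorescence measured.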
# [7] = qHTS assay to identify small molecule antagonists of the estrogen related receptor signaling pathway with the pleiotropic PPARgamma coactivator (PGC) from Tox21 10K library (AID 1224841; call rule not given here; note: actives are mostly falling curves and most rising ones were filed inactive; nearly all actives have a fitted effect of over 50% in size; note: potency is the fitted concentration of half-maximal effect; for activity, negative = inhibition: series mostly up to about 92 µM)
# Summary of the method: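 Test chemicals dissolved in DMSO were applied to pre-incubated (6 h) PGC/ERR cells at 2,000 cells/well for an 18 h, 37 C treatment; reporter luminescence was then read using One-Glo.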
# [8] = qHTS assay to identify small molecule agonists of the estrogen related receptor signaling pathway with the pleiotropic PPARgamma coactivator (PGC) from Tox21 10K library (AID 1224842); note: nearly all actives have a fitted effect of over 15% in size
# Summary of the method: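 PGC/ERR reporter cells (NTP line) were seeded 2,000 per well, rested 6 h at 37 C/5% CO2, then pin-dosed with compounds in DMSO for 18 h at 37 C; luciferase read by One-Glo luminescence after 30 min at room temperature.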
# [9] = biological target: Thyrotropin receptor (Homo sapiens) (UniProt P16473); test: qHTS assay to identify small molecule agonists of the thyroid stimulating hormone receptor (TSHR) signaling pathway (AID 1224843; calls by dose curve; note: nearly all actives have a fitted effect of over 45% in size)
# Sequence of Thyrotropin receptor (Homo sapiens) (P16473 whole entry, looked up): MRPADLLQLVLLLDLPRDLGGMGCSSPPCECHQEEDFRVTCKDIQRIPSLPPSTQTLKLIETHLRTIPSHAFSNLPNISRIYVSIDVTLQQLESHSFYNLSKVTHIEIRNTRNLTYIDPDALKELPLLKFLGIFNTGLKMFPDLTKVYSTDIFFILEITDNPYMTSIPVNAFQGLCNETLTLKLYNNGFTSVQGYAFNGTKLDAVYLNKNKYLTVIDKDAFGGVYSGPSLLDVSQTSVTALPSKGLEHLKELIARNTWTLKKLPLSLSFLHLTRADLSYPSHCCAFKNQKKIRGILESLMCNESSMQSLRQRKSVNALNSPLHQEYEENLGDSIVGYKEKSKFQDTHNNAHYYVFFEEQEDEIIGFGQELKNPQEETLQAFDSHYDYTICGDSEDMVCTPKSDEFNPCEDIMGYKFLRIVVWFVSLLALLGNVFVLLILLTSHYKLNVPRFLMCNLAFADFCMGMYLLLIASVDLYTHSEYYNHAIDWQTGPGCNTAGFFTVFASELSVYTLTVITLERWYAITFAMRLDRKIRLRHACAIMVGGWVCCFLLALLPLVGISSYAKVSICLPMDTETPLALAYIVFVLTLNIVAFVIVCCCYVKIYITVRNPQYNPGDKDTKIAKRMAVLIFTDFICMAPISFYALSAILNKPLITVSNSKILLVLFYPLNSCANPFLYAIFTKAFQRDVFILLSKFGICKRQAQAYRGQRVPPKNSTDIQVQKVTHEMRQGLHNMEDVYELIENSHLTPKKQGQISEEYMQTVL
# Summary of the method: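 Compounds are titrated over 15 concentrations, in triplicate, onto TSHR-HEK293 cells seeded at 800/well. Plates sit 30 min at room temperature before cAMP-d2 and anti-cAMP cryptate are added; signal is read after a further hour.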
# [10] = qHTS assay to identify small molecule agonists of the hypoxia (HIF-1) signaling pathway - cell viability counter screen (AID 1224844; calls by dose curve; note: nearly all actives have a fitted effect of over 50% in size; note: potency is the fitted concentration of half-maximal effect)
# Summary of the method: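 HRE-bla ME-180; 0.5% dFBS; cpd 17 h, 37C, 5% CO2; CellTiter-Glo lum., 30 min RT, post-FRET read, same wells.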
compound,measurement,setting,value
CCCCN(CCO)CCCC,Potency,[1],inactive
same,Potency,[2],inactive
same,Potency,[3],inactive
same,Potency,[4],inactive
same,Potency,[5],inactive
same,Potency,[6],inactive
same,Potency,[7],inactive
same,Potency,[8],inactive
same,Potency,[9],inactive
same,Potency,[10],inactive
CC[C@@H](N)CO,Potency,[1],inactive
same,Potency,[2],inactive
same,Potency,[3],inactive
same,Potency,[4],inactive
same,Potency,[5],inactive
same,Potency,[6],inactive
same,Potency,[7],inactive
same,Potency,[8],inactive
same,Potency,[9],inactive
same,Potency,[10],inactive
NC(Cc1ccc(Cl)cc1)C(=O)O (centres undefined),"activity change, negative = inhibition",[1],3.14% [at 0.435 µM] (inactive)
same,"viability change, negative = cytotoxic",[2],1.54% [at 0.349 µM] (inactive)
same,"activity change, negative = cytotoxicity",[3],6.69% [at 0.349 µM] (inactive)
same,"activity, negative = inhibition",[4],-14.1% [at 0.349 µM] (inactive)
same,activation,[5],0.949% [at 0.349 µM] (inactive)
same,"viability change, negative = cytotoxic",[6],-10% [at 0.349 µM] (inactive)
same,"activity, negative = inhibition",[7],0.39% [at 0.349 µM] (inactive)
same,activation,[8],0.108% [at 0.349 µM] (inactive)
same,activation,[9],-0.308% [at 0.349 µM] (inactive)
same,"activity change, negative = cytotoxicity",[10],0.588% [at 0.29 µM] (inactive)
Cc1cccc(O)c1C,Potency,[1],inactive
same,Potency,[2],inactive
same,Potency,[3],inactive
same,Potency,[4],inactive
same,Potency,[5],inactive
same,Potency,[6],inactive
same,Potency,[7],inactive
same,Potency,[8],inactive
same,Potency,[9],inactive
same,Potency,[10],inactive
C=CC(=O)OCCCCCCCC,Potency,[1],inactive
same,Potency,[2],inactive
same,Potency,[3],inactive
same,Potency,[4],inactive
same,Potency,[5],inactive
same,Potency,[6],inactive
same,Potency,[7],13.7 µM (active)
same,Potency,[8],inactive
same,Potency,[9],inactive
same,Potency,[10],inactive
CCN(CC)C(=S)SSC(=S)N(CC)CC,Potency,[1],8.94 µM (active) and 6.48 µM (active) and 8.71 µM (active)
same,Potency,[2],273 nM (active) and 157 nM (active) and 422 nM (active)
same,Potency,[3],273 nM (active) and 249 nM (active) and 211 nM (active)
same,Potency,[4],273 nM (active) and 78.8 nM (active) and 298 nM (active)
same,Potency,[5],inactive
same,Potency,[6],193 nM (active) and 44.3 nM (active) and 266 nM (active)
same,Potency,[7],243 nM (active) and 366 nM (active)
same,Potency,[8],inactive
same,Potency,[10],355 nM (active) and inactive
Nc1nc2ccccc2[nH]1,Potency,[1],inactive
same,Potency,[2],inactive
same,Potency,[3],inactive
same,Potency,[4],inactive
same,Potency,[5],inactive
same,Potency,[6],inactive
same,Potency,[9],inactive
same,Potency,[10],inactive
CCOc1ccc2c(c1)C(C)=CC(C)(C)N2,Potency,[1],56.1 µM (active) and 63.3 µM (active)
same,Potency,[2],inactive
same,Potency,[3],inactive
same,Potency,[4],inactive
same,Potency,[5],27.2 µM (active) and 27.3 µM (active)
same,Potency,[6],inactive
same,Potency,[7],inactive
same,Potency,[8],inactive
same,Potency,[9],inactive
same,Potency,[10],inactive
OCCN1CCNCC1,Potency,[1],inactive
same,Potency,[2],inactive
same,Potency,[3],inactive
same,Potency,[4],inactive
same,Potency,[5],inactive
same,Potency,[6],inactive
same,Potency,[7],inactive
same,Potency,[8],inactive
same,Potency,[9],inactive
same,Potency,[10],inactive
COC(c1ccccc1)(c1ccccc1)[C@H](Oc1nc(C)cc(C)n1)C(=O)O,Potency,[1],inactive
same,Potency,[2],inactive
same,Potency,[3],inactive
same,Potency,[4],inactive
same,Potency,[5],inactive
same,Potency,[6],inactive
same,Potency,[7],inactive
same,Potency,[8],inactive
same,Potency,[9],inactive
same,Potency,[10],inactive
Cc1ccc(S(=O)(=O)Oc2ccc(N=Nc3ccc(-c4ccc(N=Nc5c(O)ccc6cc(S(=O)(=O)O)cc(S(=O)(=O)O)c56)c(C)c4)cc3C)cc2)cc1,Potency,[1],63.5 µM (active) and 23.2 µM (active)
same,Potency,[2],27.4 µM (active) and 20 µM (active)
same,Potency,[3],27.4 µM (active) and 31.6 µM (active)
same,Potency,[4],inactive
same,Potency,[5],inactive
same,Potency,[6],19.4 µM (active) and 20 µM (active)
same,Potency,[7],17.3 µM (active)
same,Potency,[8],inactive
same,Potency,[10],inactive
O=S(=O)(O)c1ccc2nc(-c3ccccc3)[nH]c2c1,Potency,[1],19 µM (active) and 12.3 µM (active)
same,Potency,[2],inactive
same,Potency,[3],inactive
same,Potency,[4],inactive
same,Potency,[5],inactive
same,Potency,[6],inactive
same,Potency,[7],inactive
same,Potency,[8],inactive
same,Potency,[9],inactive
same,Potency,[10],18.6 µM (active) and 10.7 µM (active)
C#CC(C)(CC)OC(=O)c1ccccc1C(=O)O (centres undefined),Potency,[1],inactive
same,Potency,[2],inactive
same,Potency,[3],inactive
same,Potency,[4],inactive
same,Potency,[5],inactive
same,Potency,[6],inactive
same,Potency,[7],inactive
same,Potency,[8],inactive
same,Potency,[9],inactive
same,Potency,[10],inactive
O=C(O)CCc1ccccc1,Potency,[1],inactive
same,Potency,[2],inactive
same,Potency,[3],inactive
same,Potency,[4],inactive
same,Potency,[5],inactive
same,Potency,[6],inactive
same,Potency,[7],inactive
same,Potency,[8],inactive
same,Potency,[9],inactive
same,Potency,[10],inactive
Cc1cccc2n[nH]nc12,Potency,[1],inactive
same,Potency,[2],inactive
same,Potency,[3],inactive
same,Potency,[4],inactive
same,Potency,[5],inactive
same,Potency,[6],inactive
same,Potency,[7],inactive
same,Potency,[8],inactive
same,Potency,[9],inactive
same,Potency,[10],inactive
CCOc1ccccc1C(N)=O,Potency,[1],inactive
same,Potency,[2],inactive
same,Potency,[3],inactive
same,Potency,[4],inactive
same,Potency,[5],inactive
same,Potency,[6],inactive
same,Potency,[9],inactive
same,Potency,[10],inactive
O=Cc1ccc(Cl)cc1,Potency,[1],inactive
same,Potency,[2],inactive
same,Potency,[3],inactive
same,Potency,[4],inactive
same,Potency,[5],inactive
same,Potency,[6],inactive
same,Potency,[7],inactive
same,Potency,[8],inactive
same,Potency,[9],inactive
same,Potency,[10],inactive
CCc1ccc(C(c2ccc(CC)cc2)C(Cl)Cl)cc1,Potency,[1],inactive
same,Potency,[2],inactive
same,Potency,[3],inactive
same,Potency,[5],22 µM (active)
same,Potency,[6],inactive
same,Potency,[10],inactive
O=C(O)c1cc(Cl)cc(Cl)c1,Potency,[1],inactive
same,Potency,[2],inactive
same,Potency,[3],inactive
same,Potency,[5],inactive
same,Potency,[6],inactive
same,Potency,[7],inactive
same,Potency,[8],inactive
same,Potency,[9],inactive
same,Potency,[10],inactive
